Experiment [1] can be described thus: qHTS assay to identify small molecule antagonists of the glucocorticoid receptor (GR) signaling pathway - cell viability counter screen (AID 720693; also: nearly all actives have a fitted effect of over 55% in size; also: potency is read from the fitted curve at half-maximal effect). (Quantitative high-throughput screening tests each substance at several concentrations.)
Experiment [2] in a line: qHTS assay for identifying genotoxic compounds that show differential cytotoxicity against isogenic chicken DT40 cell lines with known DNA damage response pathways - wild type cell line (AID 743012). Also: nearly all actives have a fitted effect of over 60% in size. Also: potency is read from the fitted curve at half-maximal effect. Put shortly:
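Cells (DT40 wild type, 300/well) are treated with DMSO-dissolved compounds after a ~0.5 h pre-incubation and kept 40 h at 37 C/5% CO2. Viability is then measured by CellTiter-Glo luminescence following 30 min at room temperature.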

Experiment [3] in a line: qHTS assay for identifying genotoxic compounds that show differential cytotoxicity against isogenic chicken DT40 cell lines with known DNA damage response pathways - Rev3 mutant cell line (AID 743014). Also: potency is read from the fitted curve at half-maximal effect; nearly all actives have a fitted effect of over 55% in size.
Experiment [4] in a line: qHTS assay for identifying genotoxic compounds that show differential cytotoxicity against isogenic chicken DT40 cell lines with known DNA damage response pathways - Rad54/Ku70 mutant cell line (AID 743015). Also: nearly all actives have a fitted effect of over 60% in size. Also: potency is read from the fitted curve at half-maximal effect.
Experiment [5] can be described thus: qHTS assay to identify small molecule antagonists of the thyroid receptor (TR) signaling pathway - cell viability counter screen (AID 743064). Also: potency is read from the fitted curve at half-maximal effect; nearly all actives have a fitted effect of over 50% in size. Put shortly:
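GH3.TRE-Luc rat pituitary cells dosed after 4 hr plating, co-stimulated with T3 at 1 nM final, incubated 23.5 h at 37 C. Viability measured in the same wells by CellTiter-Fluor fluorescence after 30 min further at 37 C.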

Experiment [6] is described as follows: qHTS assay to identify small molecule antagonists of the thyroid receptor (TR) signaling pathway (AID 743065). Also: nearly all actives have a fitted effect of over 55% in size. Also: potency is read from the fitted curve at half-maximal effect. The method, boiled down: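 GH3.TRE-Luc rat pituitary cells (two TREs driving luciferase) were dosed with compound, then stimulated with 1 nM T3 (final) for 23.5 h at 37 C. ONE-Glo luminescence was the read-out, with CellTiter-Fluor fluorescence as the cytotoxicity counter-screen.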

Experiment [7] addresses Estrogen receptor (Homo sapiens) (UniProt P03372). Briefly: qHTS assay to identify small molecule agonists of the estrogen receptor alpha (ER-alpha) signaling pathway (AID 743075; calls by dose curve;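 also: HEK293 GripTite cells with ER-alpha and UAS-driven beta-lactamase reporter; % is scaled to controls: 0 for no effect and ±100 for the full control effect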). The settings on record: HEK293 ER-alpha-UAS-bla, beta-lactamase FRET ratio, 18 h; activation: at 70.1 µM (top of the series).
The target of a further experiment is Aromatase (Homo sapiens) (UniProt P11511). Briefly: qHTS assay to identify aromatase inhibitors (AID 743083). Also: nearly all actives have a fitted effect of over 55% in size. Also: potency is read from the fitted curve at half-maximal effect.
In experiment [8] the test system is thyroid hormone receptor (rat, GH3 cells). The experiment is described as follows: qHTS assay to identify small molecule agonists of the thyroid receptor (TR) signaling pathway (AID 743066; calls by dose curve; also: % is scaled to controls: 0 for no effect and ±100 for the full control effect).
In experiment [9] the target is Estrogen receptor (Homo sapiens) (UniProt P03372). The experiment is described as follows: qHTS assay to identify small molecule antagonists of the estrogen receptor alpha (ER-alpha) signaling pathway (AID 743069; active = well fitted curve in the direction sought with a large enough effect in the signal ratio in the repeat runs, not every such curve was filed as active; inconclusive = weak or mixed curves, or effect the other way; inactive = no such curve, though single readings can be large or run the other way; the % refers to the signal ratio; also: potency is read from the fitted curve at half-maximal effect). The method, boiled down:
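Reporter cells (ER-alpha-bla, HEK293 background) are conditioned overnight in stripped-serum medium (2% charcoal-stripped FBS). Compound and 17beta-estradiol exposure runs 18 hr at 37C, 5% CO2.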

Experiment [10] in a line: qHTS assay to identify small molecule antagonists of the estrogen receptor alpha (ER-alpha) signaling pathway - cell viability counter screen (AID 743074; calls by dose curve;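 also: HEK293 cells carrying ER-alpha-UAS-bla reporter stimulated with 17beta-estradiol; nearly all actives have a fitted effect of over 45% in size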; also: potency is read from the fitted curve at half-maximal effect).
Experiment [11] in a line: qHTS assay to identify small molecule antagonists of the estrogen receptor alpha (ER-alpha) signaling pathway using the BG1 cell line (AID 743080; calls by dose curve;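 also: BG1 cells stimulated with 17beta-estradiol alongside compound; potency is read from the fitted curve at half-maximal effect; nearly all actives have a fitted effect of over 25% in size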). The method, boiled down:
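Readout is ONE-Glo luminescence, taken 30 min at room temperature after reagent addition, preceded by a CellTiter-Fluor viability read; BG1-Luc-4E2 cells had received compound and 17beta-estradiol for 21.5 h at 37 C.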

Experiment [12] can be described thus: qHTS assay to identify small molecule antagonists of the androgen receptor (AR) signaling pathway - cell viability counter screen (AID 743033; also: nearly all actives have a fitted effect of over 45% in size; also: potency is read from the fitted curve at half-maximal effect).
Experiment [13] can be described thus: qHTS assay to identify small molecule antagonists of the androgen receptor (AR) signaling pathway using the MDA cell line - cell viability counter screen (AID 743041; also: nearly all actives have a fitted effect of over 45% in size; also: potency is read from the fitted curve at half-maximal effect). Put shortly:
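Same-well cytotoxicity was assessed by CellTiter-Fluor in MDA-kb2 AR-luc cells after 16 h of compound treatment under R1881 agonism.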

Experiment [14] can be described thus: qHTS assay to identify aromatase inhibitors - cell viability counter screen (AID 743084). Also: potency is read from the fitted curve at half-maximal effect.
The nature of experiment [15]: qHTS assay to identify small molecule antagonists of the estrogen receptor alpha (ER-alpha) signaling pathway using the BG1 cell line - cell viability counter screen (AID 743081).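 Also: compound given together with 17beta-estradiol as the ER stimulus; % is scaled to controls: 0 for no effect and ±100 for the full control effect; nearly all actives have a fitted effect of over 45% in size.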
Experiment [16] deals with Androgen receptor (Homo sapiens) (UniProt P10275). The experiment is described as follows: qHTS assay to identify small molecule antagonists of the androgen receptor (AR) signaling pathway using the MDA cell line (AID 743042). The method, boiled down:
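MDA-kb2 breast carcinoma cells carrying MMTV-luciferase (AR/GR responsive) were co-treated with compounds and the agonist R1881 for 16 h at 37C. Inhibition read as ONE-Glo luminescence; CellTiter-Fluor fluorescence measured in parallel for cytotoxicity.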

Experiment [17] shares this target. Briefly: qHTS assay to identify small molecule agonists of the androgen receptor (AR) signaling pathway using the MDA cell line (AID 743040; also: % is scaled to controls: 0 for no effect and ±100 for the full control effect; nearly all actives have a fitted effect of over 20% in size). The method, boiled down: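 Human breast carcinoma MDA-kb2 reporter cells (MMTV-luc, AR/GR elements) were treated for 16 h at 37C in 0% CO2 following a 5 h settling period. Signal was quantified by ONE-Glo luminescence.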

The target of experiment [18] is Estrogen receptor (Homo sapiens) (UniProt P03372). Briefly: qHTS assay to identify small molecule agonists of the estrogen receptor alpha (ER-alpha) signaling pathway using the BG1 cell line (AID 743079). Also: % is scaled to controls: 0 for no effect and ±100 for the full control effect; nearly all actives have a fitted effect of over 20% in size. The settings on record: BG1Luc4E2 cells, ERE-luciferase agonist, 22 h; at 95 µM (top of the series).

Each structure is given as a SMILES string. Unmarked numbers belong to inactive results. Active and inactive are the calls of the source. Unless noted, calls follow the shape of the dose curve; as a rule, active = well fitted curve in the direction sought with a large enough effect in the repeat runs; inconclusive = weak or mixed curves; inactive = no such curve, though single readings can be large; an effect the other way counts as inactive or inconclusive.

Estrogen receptor (Homo sapiens), sequence (P03372 whole entry, looked up): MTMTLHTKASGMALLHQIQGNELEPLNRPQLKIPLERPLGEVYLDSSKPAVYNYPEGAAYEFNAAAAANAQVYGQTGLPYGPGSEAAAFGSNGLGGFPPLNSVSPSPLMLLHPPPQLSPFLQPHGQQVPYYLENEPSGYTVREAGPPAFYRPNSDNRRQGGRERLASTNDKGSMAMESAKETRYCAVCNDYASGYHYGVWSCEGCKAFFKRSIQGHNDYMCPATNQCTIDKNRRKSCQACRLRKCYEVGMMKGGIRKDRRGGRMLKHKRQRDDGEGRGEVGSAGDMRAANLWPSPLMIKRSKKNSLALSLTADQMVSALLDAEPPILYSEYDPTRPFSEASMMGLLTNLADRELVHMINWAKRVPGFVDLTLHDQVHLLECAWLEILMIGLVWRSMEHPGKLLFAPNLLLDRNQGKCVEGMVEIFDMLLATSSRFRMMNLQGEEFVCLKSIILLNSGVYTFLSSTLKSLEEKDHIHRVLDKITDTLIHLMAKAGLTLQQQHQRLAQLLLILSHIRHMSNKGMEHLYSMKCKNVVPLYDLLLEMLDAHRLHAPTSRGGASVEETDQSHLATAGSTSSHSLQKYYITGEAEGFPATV
Androgen receptor (Homo sapiens), sequence (P10275 whole entry, looked up): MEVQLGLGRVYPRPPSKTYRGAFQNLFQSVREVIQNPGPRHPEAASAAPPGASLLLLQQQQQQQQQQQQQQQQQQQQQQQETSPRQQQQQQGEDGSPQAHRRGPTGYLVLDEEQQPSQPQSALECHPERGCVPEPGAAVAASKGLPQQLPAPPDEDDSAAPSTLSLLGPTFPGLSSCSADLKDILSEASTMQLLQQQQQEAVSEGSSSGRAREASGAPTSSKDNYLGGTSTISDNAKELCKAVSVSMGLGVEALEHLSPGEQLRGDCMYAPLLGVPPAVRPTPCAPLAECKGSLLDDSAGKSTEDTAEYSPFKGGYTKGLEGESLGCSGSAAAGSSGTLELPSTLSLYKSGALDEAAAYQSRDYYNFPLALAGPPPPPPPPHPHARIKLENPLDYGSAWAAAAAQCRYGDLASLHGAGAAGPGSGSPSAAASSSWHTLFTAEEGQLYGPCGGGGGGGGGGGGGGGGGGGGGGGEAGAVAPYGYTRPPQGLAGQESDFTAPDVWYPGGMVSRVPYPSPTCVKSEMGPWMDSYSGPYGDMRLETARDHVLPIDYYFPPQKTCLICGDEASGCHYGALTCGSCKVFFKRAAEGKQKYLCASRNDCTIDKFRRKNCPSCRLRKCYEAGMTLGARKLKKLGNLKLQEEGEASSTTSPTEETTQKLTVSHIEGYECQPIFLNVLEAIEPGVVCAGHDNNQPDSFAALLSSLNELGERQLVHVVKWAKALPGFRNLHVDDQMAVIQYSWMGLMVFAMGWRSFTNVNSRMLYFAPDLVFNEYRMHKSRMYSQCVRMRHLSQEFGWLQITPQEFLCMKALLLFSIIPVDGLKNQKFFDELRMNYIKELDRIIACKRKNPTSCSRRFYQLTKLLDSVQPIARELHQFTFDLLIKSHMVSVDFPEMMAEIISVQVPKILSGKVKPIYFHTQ
Aromatase (Homo sapiens), sequence (P11511 whole entry, looked up): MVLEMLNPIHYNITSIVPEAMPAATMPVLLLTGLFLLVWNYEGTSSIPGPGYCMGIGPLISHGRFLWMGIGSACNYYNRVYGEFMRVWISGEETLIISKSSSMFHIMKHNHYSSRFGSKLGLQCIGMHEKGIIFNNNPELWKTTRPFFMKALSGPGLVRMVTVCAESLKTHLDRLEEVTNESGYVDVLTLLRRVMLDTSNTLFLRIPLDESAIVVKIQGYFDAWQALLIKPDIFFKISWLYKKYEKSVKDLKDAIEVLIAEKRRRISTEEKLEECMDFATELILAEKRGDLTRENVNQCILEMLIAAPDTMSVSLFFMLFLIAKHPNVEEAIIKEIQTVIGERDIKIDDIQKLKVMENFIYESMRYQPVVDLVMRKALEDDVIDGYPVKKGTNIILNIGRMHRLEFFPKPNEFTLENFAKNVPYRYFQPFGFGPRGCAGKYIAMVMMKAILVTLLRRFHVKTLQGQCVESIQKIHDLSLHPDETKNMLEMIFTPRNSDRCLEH

Turning to `CC(C)n1nc(-c2cc3cc(O)ccc3[nH]2)c2c(N)ncnc21`, the Potency in experiment [1] was 9.52 µM (active); in [2], 0.841 µM (active); in [3], 2.37 µM (active); in experiment [4] it was 0.944 µM (active); in [5] it was 0.106 µM (active); in [6] it was 0.0944 µM (active). The Potency in the experiment with Aromatase (Homo sapiens) was 0.335 µM (active). Further, the Potency result in [7] was “inactive”.

For the compound `CC[C@@]1(O)C(=O)OCc2c1cc1n(c2=O)Cc2cc3c(CN(C)C)c(O)ccc3nc2-1`, the Potency entry in experiment [1], in experiment [8], in [10] and in experiment [7] was “inactive” in each case. For the same compound, the Potency in experiment [2] was 1.33 µM (active); in [3] it was 1.19 µM (active); in experiment [4], 0.841 µM (active); in experiment [6] it was 2.37 µM (active); in experiment [9], 12 µM [inconclusive] (active); in experiment [11] it was 7.5 µM (active). For the same compound, in the experiment with Aromatase (Homo sapiens), the Potency is 5.31 µM (active).

With `CCCC(c1cc(C(C)(C)C)c(O)cc1C)c1cc(C(C)(C)C)c(O)cc1C`, the Potency is 11.1 µM (active) in experiment [1]; 12.3 µM (active) in experiment [3]; 12.3 µM (active) in [4]; 22.1 µM (active) in experiment [12]; 27.6 µM (active) in [13]; 3.9 µM (active) in experiment [5]. Further, the Potency in experiment [6] was 3.1 µM (active); in experiment [10], 19.7 µM (active); in the experiment with Aromatase (Homo sapiens), 15.5 µM (active); in [14], 49.2 µM (active). Also, in experiment [8], the Potency entry was “inactive”.

Take `CN(C)[C@@H]1C(=O)C(C(N)=O)=C(O)[C@@]2(O)C(=O)C3=C(O)c4c(O)ccc(Cl)c4[C@@H](O)[C@H]3C[C@@H]12`: the Potency result in experiment [1], in experiment [2], in experiment [4], in experiment [12], in [13] and in [6] was “inactive” throughout. Also, the Potency entry (in [8]; in experiment [10]; in experiment [15]; in the experiment with Aromatase (Homo sapiens); in experiment [14]) was “inactive” each time.

For the compound `[O-][n+]1ccccc1SSc1cccc[n+]1[O-]`, the Potency result in [1], in experiment [7] and in experiment [15] was “inactive” each time. For the same compound, the Potency in [3] was 0.0668 µM (active); in experiment [4] it was 0.0841 µM (active); in experiment [12], 0.169 µM (active); in [13] it was 1.56 µM (active); in experiment [16] it was 1.19 µM (active); in experiment [5], 0.266 µM (active). Further, the Potency in experiment [6] was 0.211 µM (active); with Aromatase (Homo sapiens) it was 0.15 µM (active); in experiment [14], 0.188 µM (active).

For `Nc1ccc2cc(S(=O)(=O)O)cc(O)c2c1N=Nc1ccccc1C(F)(F)F`, the Potency entry in experiment [1], in [2], in experiment [4], in experiment [12], in experiment [8] and in experiment [10] was “inactive” in each case. The Potency result with Aromatase (Homo sapiens) was “inactive”. Besides, the Potency in experiment [14] is 17.2 µM (active).

As to `O=C1C=CC(=O)N1`, the Potency is 31.7 µM (active) in experiment [1]; 2.5 µM (active) in experiment [3]; 5.59 µM (active) in experiment [4]; 22.5 µM (active) in experiment [12]; 55.9 µM (active) in experiment [13]; 31.4 µM (active) in [16]. Besides, the Potency in [5] was 9.95 µM (active); in experiment [10], 56.4 µM (active); with Aromatase (Homo sapiens) it was 8.86 µM (active); in [14] it was 9.95 µM (active). The Potency entry in experiment [17] and in [7] was “inactive” throughout. Besides, the activation in experiment [18] was -8.49%.

With `CCCN(CCC)c1c([N+](=O)[O-])cc(C(F)(F)F)c(N)c1[N+](=O)[O-]`, the Potency is 48.9 µM (active) in experiment [1]; 12.2 µM (active) in [2]; 12.2 µM (active) in [4]; 60.9 µM (active) in experiment [13]; 13.6 µM (active) in experiment [5]; 13.6 µM (active) in experiment [6]. For the same compound, the Potency with Aromatase (Homo sapiens) is 15.3 µM (active); in [14], 54.3 µM (active).

These data come from PubChem BioAssay (Tox21).
